18 molecules from PubChem BioAssay (NCATS) can be followed below.

Test [1] can be described thus: qHTS assay for environmental chemicals that activate the Aryl hydrocarbon Receptor (AhR) signaling pathway (AID 651777). Note: % of control where 0% means no effect; nearly all actives have a fitted effect of over 15% in size. The conditions noted are these: 1A2-DRE human hepatoma cells, luciferase, 24 h; hits give high values. Summed up:
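Human hepatoma 1A2-DRE cells, stably carrying a dioxin response element and CYP1A2 promoter driving luciferase, were exposed to compounds for 24 hr at 37 C and 5% CO2. Luciferase signal was then read after 30 min One-Glo at room temperature.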
In general terms: qHTS replaces the single test concentration by a dilution series.

The target in test [2] is Peroxisome proliferator-activated receptor alpha (Homo sapiens) (UniProt Q07869). Put plainly: qHTS assay for small molecule agonists of the peroxisome proliferator-activated receptor alpha (PPARalpha) signaling pathway (AID 651778). Note: % of control where 0% means no effect. The conditions noted are these: PathHunter PPARalpha complementation, chemiluminescence, 6 h; hits give high values. In outline:
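Enzyme-fragment complementation assay in which ligand-bound PPARalpha translocates and forms an active enzyme that generates chemiluminescence. Cells were plated overnight, exposed to compound for 6 hr at 37 C, and then given detection reagent for 60 min at room temperature.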

The target of test [3] is Nuclear receptor ROR-gamma (Homo sapiens) (UniProt P51449). As to the kind of experiment: qHTS assay for small molecule antagonists of the retinoid-related orphan receptor gamma (ROR-gamma) signaling pathway (AID 651802).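 Note: CHO cells with doxycycline-induced ROR-gamma expression; % is set by controls: 0 for no effect and ±100 for the full control effect; nearly all actives have a fitted effect of over 60% in size.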 Particulars: ROR-gamma antagonist cell reporter assay; series mostly up to 92.2 µM. Summed up: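 Steps: cells dispensed; compound or DMSO transferred by pin tool; doxycycline added to induce the ROR response element-driven luciferase; plates held 16hr at 37C; ONE-Glo added and luminescence measured.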
Chain of Nuclear receptor ROR-gamma (Homo sapiens) (P51449 whole entry, looked up): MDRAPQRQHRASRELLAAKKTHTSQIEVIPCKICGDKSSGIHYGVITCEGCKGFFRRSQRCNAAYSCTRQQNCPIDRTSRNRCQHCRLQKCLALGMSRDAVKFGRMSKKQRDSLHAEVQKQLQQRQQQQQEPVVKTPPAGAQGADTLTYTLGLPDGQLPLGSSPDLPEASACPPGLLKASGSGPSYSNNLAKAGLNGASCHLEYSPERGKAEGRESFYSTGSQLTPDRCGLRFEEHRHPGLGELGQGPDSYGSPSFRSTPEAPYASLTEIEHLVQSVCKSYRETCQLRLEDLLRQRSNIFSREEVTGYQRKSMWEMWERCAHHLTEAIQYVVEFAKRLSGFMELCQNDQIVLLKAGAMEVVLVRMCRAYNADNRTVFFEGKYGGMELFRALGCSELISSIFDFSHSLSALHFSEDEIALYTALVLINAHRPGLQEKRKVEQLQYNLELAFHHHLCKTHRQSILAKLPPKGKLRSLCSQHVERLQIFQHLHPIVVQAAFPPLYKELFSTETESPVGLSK

Test [4] can be described thus: qHTS assay for small molecule agonists of the antioxidant response element (ARE) signaling pathway measured by Nrf2-dependant transcriptional activity (AID 720636; active = well fitted curve in the direction sought with a large enough effect in the repeat runs; an effect the other way counts as inactive or inconclusive; note: % of control where 0% means no effect). Particulars: ARE-luc HepG2, Nrf2 luciferase reporter, 16 h; series mostly up to 92.4 µM. Summed up:
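ARE-luc HepG2 cells carrying an Nrf2-responsive luciferase reporter were plated in medium with 1% dialyzed FBS, left 6 hr at 37 C to attach, then exposed to compound for 16 hr. Luciferase luminescence was read after ONE-Glo addition.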

Test [5] in a line: qHTS assay for small molecule antagonists of the retinoid-related orphan receptor gamma (ROR-gamma) signaling pathway - cell viability counter screen (AID 720652; active = well fitted curve in the direction sought with a large enough effect in the repeat runs; an effect the other way counts as inactive or inconclusive;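 note: CHO reporter cells with doxycycline-induced ROR-gamma expression; compound exposure lasted 16 hr before ATP read; % is set by controls: 0 for no effect and ±100 for the full control effect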). The conditions noted are these: RORgamma reporter cell line viability counter screen; series mostly up to 92.2 µM. In outline:
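Steps: seed CHO cells bearing TET-inducible ROR and ROR response element-luciferase; rest 5 hr at 37 C; add compound, then doxycycline; incubate 16 hr; add CellTiter-Glo and read luminescence as ATP-based viability.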

The nature of test [6]: qHTS assay for small molecule agonists of the antioxidant response element (ARE) signaling pathway measured by Nrf2-dependant transcriptional activity - cell viability counter screen (AID 720653; active = well fitted curve in the direction sought with a large enough effect in the repeat runs; an effect the other way counts as inactive or inconclusive; note: % is set by controls: 0 for no effect and ±100 for the full control effect). Particulars: ARE-bla HepG2 viability, CellTiter-Glo ATP luminescence, 16 h; hits give low values. Summed up:
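ARE-bla HepG2 cells treated with compounds for 16 h at 37C; this counter screen measures viability as intracellular ATP by CellTiter-Glo luminescence after 30 min at room temperature.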

The nature of test [7]: qHTS Assay for Identifying Gametocytocidal Compounds (AID 743244).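 Note: % is set by controls: 0 for no effect and ±100 for the full control effect; actives lower the fluorescent signal which means gametocytes are killed.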 Particulars: P. falciparum 3D7 stage III-V gametocytes, alamarBlue, 72 h; max response: hits give low values. In outline:
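Using 20,000 stage III–V 3D7 gametocytes per well, compounds were incubated 72 h under 37 °C/5% CO2. Viability was then assessed by 24 h alamarBlue reduction, measured fluorometrically at 525/598 nm.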

Test [8] in a line: qHTS assay for cell viability of HEK293 cells (AID 743288). Note: % is set by controls: 0 for no effect and ±100 for the full control effect; nearly all actives have a fitted effect of over 50% in size. Particulars: ATP luminescence (CellTiter-Glo), 18 h, hits give low values. In outline: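 Quantitative high-throughput screen: compounds were pinned onto parental HEK293 cells (2,000 per well) after a minimum 5 h settling at 37 C, incubated 18 h at 37 C, and intracellular ATP measured by luciferase luminescence.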
Test [9] is described as follows: qHTS assay for cell viability of the p53RE-bla HCT-116 cell line (AID 743292). Note: % is set by controls: 0 for no effect and ±100 for the full control effect; nearly all actives have a fitted effect of over 55% in size. Particulars: p53RE-bla HCT-116 viability, ATP luminescence, 16 h; series mostly up to 95 µM. In outline:
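CellSensor p53RE-bla HCT-116 cells, 4,000/well, preincubated 5 h at 37 C, then exposed to compounds in DMSO for 16 h at 37 C. Viability read as CellTiter-Glo luminescence (intracellular ATP) after 30 min at room temperature.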

Test [10] deals with DNA polymerase kappa (Homo sapiens) (UniProt Q9UBT6). Put plainly: qHTS for Inhibitors of Polymerase Kappa: Confirmatory Assay for Cherry-picked Compounds (AID 720501). Note: potency is the fitted concentration of half-maximal effect. Particulars: purified Pol-kappa, fluorescent strand-displacement substrate. In outline: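 10 nM human Pol-kappa was preincubated with compound 15 min at room temperature, then 50 nM (final) primer/template substrate with TAMRA-labeled reporter strand and BHQ-2-labeled template added. Fluorescence (Ex 525, Em 598 nm) read at 0 and 10 min.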
Chain of DNA polymerase kappa (Homo sapiens) (Q9UBT6 whole entry, looked up): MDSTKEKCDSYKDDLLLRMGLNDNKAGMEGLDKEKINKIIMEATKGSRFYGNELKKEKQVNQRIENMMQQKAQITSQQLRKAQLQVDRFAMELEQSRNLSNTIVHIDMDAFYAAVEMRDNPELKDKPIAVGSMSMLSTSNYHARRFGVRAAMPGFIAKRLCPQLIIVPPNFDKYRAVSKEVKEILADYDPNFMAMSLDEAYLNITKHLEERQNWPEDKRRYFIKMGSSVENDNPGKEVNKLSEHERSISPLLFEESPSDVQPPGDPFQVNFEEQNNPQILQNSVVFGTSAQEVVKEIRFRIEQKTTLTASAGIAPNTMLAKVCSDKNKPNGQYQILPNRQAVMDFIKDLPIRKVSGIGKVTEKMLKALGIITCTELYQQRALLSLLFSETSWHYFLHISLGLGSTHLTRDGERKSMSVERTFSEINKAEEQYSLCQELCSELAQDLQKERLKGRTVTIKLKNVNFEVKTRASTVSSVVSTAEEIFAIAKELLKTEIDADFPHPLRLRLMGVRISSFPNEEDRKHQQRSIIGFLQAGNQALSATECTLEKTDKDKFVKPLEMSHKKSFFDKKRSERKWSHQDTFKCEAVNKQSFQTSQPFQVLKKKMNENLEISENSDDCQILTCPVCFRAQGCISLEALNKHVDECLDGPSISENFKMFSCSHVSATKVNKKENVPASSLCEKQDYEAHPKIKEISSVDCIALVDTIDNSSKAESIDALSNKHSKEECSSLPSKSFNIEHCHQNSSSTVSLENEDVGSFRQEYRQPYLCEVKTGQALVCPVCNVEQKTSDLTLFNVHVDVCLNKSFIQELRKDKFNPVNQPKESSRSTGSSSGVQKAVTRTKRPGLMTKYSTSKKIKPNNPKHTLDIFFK

“And” between values parts separate entries of the source, which are not always exact repeats. Equal values may be shown once. Values without a mark were called inactive. Inconclusive results are not listed. This is one part of the list. The source made the active and inactive calls. Unless noted, calls come from the whole dose curve; as a rule, active = well fitted curve in the direction sought with a large enough effect; inconclusive = small, poorly fitted or top-dose-only effect, or another doubt; inactive = no such curve, though single readings can be large; an effect the other way counts as inactive or inconclusive.

Chain of Peroxisome proliferator-activated receptor alpha (Homo sapiens) (Q07869 whole entry, looked up, the tested form may be a part): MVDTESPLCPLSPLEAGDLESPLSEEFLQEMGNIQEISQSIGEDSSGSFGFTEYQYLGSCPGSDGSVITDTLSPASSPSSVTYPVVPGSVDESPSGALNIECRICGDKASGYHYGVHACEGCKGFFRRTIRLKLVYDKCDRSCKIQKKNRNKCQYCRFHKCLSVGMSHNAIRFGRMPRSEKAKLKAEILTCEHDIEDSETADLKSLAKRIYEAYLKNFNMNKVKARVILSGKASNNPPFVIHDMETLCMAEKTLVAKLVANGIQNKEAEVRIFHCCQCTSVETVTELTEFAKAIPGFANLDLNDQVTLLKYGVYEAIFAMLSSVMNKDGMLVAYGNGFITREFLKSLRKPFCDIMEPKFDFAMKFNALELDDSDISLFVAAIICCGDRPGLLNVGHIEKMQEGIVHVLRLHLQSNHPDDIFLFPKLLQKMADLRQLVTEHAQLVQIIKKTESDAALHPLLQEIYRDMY

On to `CCCCCCCC(=O)OCC(COC(=O)CCCCCCC)OC(=O)CCCCCCC`, for which, in test [1], the activation was -1.98%. Besides, the max response in test [2] is 4.51%; in test [6], 1.9%; in [7], 1.43%; in test [8], -8.85%. Moreover, the call in [3], in test [4], in test [5] and in [9] was inactive.

As for `COc1ccc(O)cc1`, in [1], the activation is 0.2%. Also, the max response in test [2] was -1.68%; in test [6], -1.63%; in test [7], -2.64%; in test [8] it was -0.79%. The molecule was classed as inactive in test [4], in test [5] and in [9].

Regarding `O=C1c2cccc(O)c2C(=O)c2c(O)cccc21`, the activation in test [1] was 5.57%. In addition, the figures for the max response in [2], in [7] and in [8] were -5.75%, 2.37% and -10.2%, respectively. The outcome in [3], in test [5] and in test [9] was inactive.

Take `Cc1c(I)c(=O)n(-c2ccccc2)n1C`: the max response in [7] was 4.77%.

Turning to `CC(=O)Nc1cccc(O)c1`, the activation in [1] is 2.7%. Further, the max response in [2] was -0.0766%; in test [6], 3.22%; in [8], -4.32%. Besides, the call in [4], in [5] and in test [9] was inactive.

As to `CCCC(O)C(CC)CO` (stereo not given), in test [1], the activation was 0.804%. The max response was -4.25% in [2], 0.4% in test [6], 0.642% in [7] and -0.929% in test [8]. The outcome in test [3], in test [4], in [5] and in [9] was inactive.

As to `CCCCCC(N)=O`, the activation in [1] is -0.0681%. Besides, the max response is -2.19% in test [2], -1.07% in test [6], 2.77% in test [7] and 7.6% in test [8]. Further, the call in test [3], in test [4], in [5] and in [9] was inactive.

Regarding `Cc1cc(C)nc(NS(=O)(=O)c2ccc(N)cc2)n1`, in test [1], the activation is -1.73% and 0.131%. For the same molecule, the max response in test [2] was -5.72% and -2.38%; in test [6], -4.69% and 1.65%; in test [7], -2.99%; in test [8] it was 2.28% and -2.43%. The molecule was called inactive in test [4], in test [5] and in test [9].

With `COc1ccc(-c2cc(=O)c3c(O)cc(O[C@@H]4O[C@H](CO[C@@H]5O[C@@H](C)[C@H](O)[C@@H](O)[C@H]5O)[C@@H](O)[C@H](O)[C@H]4O)cc3o2)cc1O`, the Potency in test [10] was 18.9 µM (active). Moreover, the max response in [7] is -2.29%.

In the case of `Nc1ccc(S(=O)(=O)c2ccc(N)cc2)cc1`, the activation in test [1] is -1.52% and 0.0487%. The max response in test [2] is -8.33% and -0.873%; in test [6], -3.28% and -10.9%; in [7], -3.88%; in [8] it was -5.62% and -11.7%. For the same molecule, the result in test [3], in [4], in test [5] and in [9] was inactive.

Turning to `Cc1c(N(C)C)c(=O)n(-c2ccccc2)n1C`, in [1], the activation is -1.03% and 1.07%. Besides, the max response in test [2] is -3.72% and 2.35%; in test [6], -0.437% and -7.96%; in [7] it was -4.29%; in test [8] it was 1.77% and -15.3%. Moreover, the outcome in test [3], in test [4], in [5] and in [9] was inactive.

On to `Cc1cc(O)cc(C)c1Cl`, for which the max response was -0.107% in test [2], 0.227% in test [6], -2.6% in test [7] and -9.96% in [8]. For the same molecule, the outcome in [4] and in test [9] was inactive.

With `O=C1C(c2[nH]c3ccccc3c2O)=Nc2ccccc21`, the max response in test [2] was -5.35%; in test [6] it was -0.733%; in [8], 1.4%. In addition, the outcome in test [3], in test [4], in test [5] and in [9] was inactive.

For `O=C(O)CCCCC1CCSS1` (stereo not given), in test [1], the activation was 1.47% and -0.721%. In addition, the max response was -5.44% and -4.99% in test [2]; 10.3% and -9.69% in test [6]; 3.67% in test [7]; -11.1% and -8.74% in test [8]. Besides, the molecule was classed as inactive in [4] and in test [9].

With `Cc1cc(=O)[nH]c(=S)[nH]1`, the activation in test [1] is -0.745%. In addition, the max response in test [2] was -5.54%; in test [6], 1.24%; in test [7], 4.75%; in [8], -3.4%. The molecule was called inactive in test [3], in test [4], in [5] and in test [9].

On to `O=C(OOC(=O)c1ccccc1)c1ccccc1`, for which the activation in [1] was 2.82%. The max response was -3.46% in [2], -11.2% in [6], -8.14% in [7] and -11.7% in test [8]. Besides, the call in [4] and in test [9] was inactive.

As for `CC(C)=CCC/C(C)=C/CO`, in test [1], the activation was -0.426%. The max response in test [2] was -2.93%; in test [6], 4.56%; in test [7] it was 19.8%; in [8], 0.933%. For the same molecule, the result in [4] and in [9] was inactive.

For `CC(=O)Nc1ccc(C(=O)O)cc1`, the activation in test [1] is 0.454%. In addition, the max response in [2] is -0.167%; in test [6], -5.69%; in test [7], 7.86%; in test [8], -10.3%. The molecule was called inactive in [3], in test [4], in [5] and in test [9].
